Data taken from PubChem BioAssay (Tox21).
Results filed as inconclusive are left out. A call without a number means that no potency is given here. Active and inactive are the calls of the source. Calls come from the whole dose curve; as a rule, active = well fitted cell-killing curve with a large enough effect in the repeat runs; inconclusive = weak or mixed curves; inactive = no such curve, though single readings can be large or run the other way.

Assay: qHTS assay for identifying genotoxic compounds that show differential cytotoxicity against isogenic chicken DT40 cell lines with known DNA damage response pathways - Rad54/Ku70 mutant cell line (AID 743015); note: nearly all actives have a fitted effect of over 60% in size
Conditions: DT40 Rad54/Ku70 mutant viability, CellTiter-Glo, 40 h; series mostly up to 66.8 µM
Source text: National Center for Advancing Translational Sciences [NCATS]
NIH Chemical Genomics Center [NCGC]
U.S. Environmental Protection Agency [EPA]
National Institutes of Environmental Health Sciences [NIEHS]
National Toxicology Program [NTP]
U.S. Food and Drug Administration [FDA]
DNA repair pathways play a critical role in cellular homeostasis by repairing DNA damage induced by endogenous processes and xenobiotics. Isogenic chicken DT40 cell lines deficient in different DNA repair pathways can be used to identify genotoxic compounds and aid in characterizing the nature of the DNA damage induced. Two DNA repair-deficient cell lines with disrupted genes, Rad54/Ku70 or Rev3, were used to screen the Tox21 10K compound library. Possible genotoxicity was based on the presence of a significant increase in cytotoxicity in one or more of the DNA repair-deficient cell lines compared to that observed in the parental DNA repair-proficient cell line. CellTiter Glo viability assay (Promega, Madison, WI) was used to measure cell viability in these cells after compound treatment. This assay includes the data from the Rad54/Ku70 mutant cell line.
Tox21 Assay Protocol Summary:
300 DT40 mutant cells in 5 uL/well were dispensed into white, solid-bottom 1536-well plates using a Multidrop Combi (ThermoFisher Scientific, Waltham, MA) dispenser. After the assay plates were incubated at 37 C/5% CO2 for approximately 0.5 hour, 23 nL of compounds dissolved in DMSO, positive controls or DMSO only was transferred into the assay plate by a pintool work station (Kalypsys, San Diego, CA). The assay plates were incubated at 37 C/5% CO2 for 40 hours. After 5 uL per well of CellTiter-Glo reagent was added into each well of the assay plates, the plates were incubated for 30 min at room temperature and the luminescence intensity of the plates was measured using a ViewLux (PerkinElmer, Shelton, CT) plate reader.
Potency is the fitted concentration of half-maximal effect.

| Structure (SMILES) | Potency |
| --- | --- |
| CCCCCC[C@@H](O)C/C=C\CCCCCCCC(=O)OCC(O)CO (stereo not given in full) | inactive |
| COc1cc(N)c(Cl)cc1C(=O)NC1CCN(CCCOc2ccc(F)cc2)CC1OC (stereo not given) | 12.7 µM (active) |
| O=[N+]([O-])c1ccc(Nc2ccc(Nc3ccccc3)c(S(=O)(=O)O)c2)c([N+](=O)[O-])c1 | inactive |
| C[C@@H]1CN(CCCn2c3ccccc3c3ccccc32)C[C@H](C)N1 | 9.44 µM (active) |
| Cc1cc(=O)c2c(O)c3c(O)cc(=O)c4c3c3c(cc(O)c1c23)C(C)(C)C=4O | 1.06 µM (active) |
| FC(F)(F)c1ccccc1Cl | inactive |
| CCOc1ccc(Cc2nccc3cc(OCC)c(OCC)cc23)cc1OCC | 5.07 µM (active) |
| CN1C[C@H](C(=O)N[C@]2(C)O[C@@]3(O)[C@@H]4CCCN4C(=O)[C@H](Cc4ccccc4)N3C2=O)C[C@@H]2c3cccc4[nH]cc(c34)C[C@H]21 | 16.8 µM (active) |
| C[C@@H](O)[C@H]1C(=O)N2C(C(=O)O)=C([C@H]3CCCO3)S[C@H]12 | inactive |
| C=CC(=O)[O-].C=CC(=O)[O-].[Zn+2] | inactive |
| CN1CCCC(n2nc(Cc3ccc(Cl)cc3)c3ccccc3c2=O)CC1 (stereo not given) | 16.8 µM (active) |
| O=C1c2ccccc2C(=O)C1(O)O | 27.4 µM (active) |
| CO[C@]1(NC(=O)CSC(F)F)C(=O)N2C(C(=O)O)=C(CSc3nnnn3CCO)CO[C@H]21 | inactive |
| Nc1cccc2c1CN(C1CCC(=O)NC1=O)C2=O (stereo not given) | inactive |
| CC(=O)OCC[N+](C)(C)C | inactive |
| O=C(/C=C/c1ccc(O)c(O)c1)O[C@@H]1C[C@@](OC(=O)/C=C/c2ccc(O)c(O)c2)(C(=O)O)C[C@@H](O)[C@@H]1O | inactive |
| COC(=O)C1=C(C)NC(C)=C(C(=O)O[C@@H]2CCCN(Cc3ccccc3)C2)[C@@H]1c1cccc([N+](=O)[O-])c1 | 13.3 µM (active) |
| OCCOCC#CCOCCO | inactive |
| CCOC(=O)c1ccc(OCCN2C[C@H](O)[C@@H](O)[C@H](O)[C@H]2CO)cc1 | inactive |
| CC(C)=CC(=O)C=C(C)C | inactive |

| Structure (SMILES) | Potency |
| --- | --- |
| CCn1cc(C(=O)O)c(=O)c2cc(F)c(N3CCNCC3)cc21 | inactive |
| Cc1ccco1 | inactive |
| c1cc(N(CC2CO2)CC2CO2)ccc1Cc1ccc(N(CC2CO2)CC2CO2)cc1 (stereo not given) | 1.93 µM (active) |
| CC(=O)OCC(=O)NCCCOc1cccc(CN2CCCCC2)c1 | inactive |
| CCCCCCCC/C=C\CCCCCCCCO | inactive |
| Cc1ccc(Cl)c(Nc2ccccc2C(=O)O)c1Cl | inactive |
| CCC(C)COC(C)=O (stereo not given) | inactive |
| CCCCCCCCC(CCCCCC)C(=O)O (stereo not given) | inactive |
| CC1(C)[C@@H](OC(=O)CCC(=O)O)CC[C@]2(C)[C@H]3C(=O)C=C4[C@@H]5C[C@@](C)(C(=O)O)CC[C@]5(C)CC[C@@]4(C)[C@]3(C)CC[C@@H]12 | inactive |
| Cc1ccc(C(C)(C)O)cc1 | inactive |
| CC[N+](CC)(CCNC(=O)C(=O)NCC[N+](CC)(CC)Cc1ccccc1Cl)Cc1ccccc1Cl | inactive |
| O=C(Nc1cccc2c(=O)cc(-c3nn[nH]n3)oc12)c1ccc(OCCCCc2ccccc2)cc1 | inactive |
| CC(=O)Nc1ccc(C)cc1C | inactive |
| CC(C)(C)C(=O)C(=O)O | inactive |
| O=C(/C=C/c1ccccc1)OCCc1ccccc1 | inactive |
| CCCCCCCCOc1ccc(C(=O)O)cc1 | inactive |
| CCN(CC)CCNC(=O)COc1ccc(OC)cc1 | inactive |
| COc1cc(Nc2c(C#N)cnc3cc(OCCCN4CCN(C)CC4)c(OC)cc23)c(Cl)cc1Cl | 2.37 µM (active) |
| CCC(=O)OC | inactive |
| CCOC(=O)/C=C/C(=O)OCC | inactive |
